Results filed as inconclusive are left out. Calls of active or inactive are those of the source. Unless noted, calls come from the whole dose curve; as a rule, active = well fitted curve in the direction sought with a large enough effect; inconclusive = small, poorly fitted or top-dose-only effect, or another doubt; inactive = no such curve, though single readings can be large; an effect the other way counts as inactive or inconclusive.
Legend:
[1] = target: Lysosomal acid glucosylceramidase (Homo sapiens) (UniProt P04062); assay: Glucocerebrosidase-p2 (AID 348; in the data active = potency below about 10 µM; note: potency is the fitted concentration of half-maximal effect); settings: purified GBA, blue fluorogenic substrate, 40 min
Method in brief: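 Compounds titrated from 0.6 nM upwards against 0.2 nM enzyme in pH 5.9 citric acid/KH2PO4, taurocholate, tween-20; blue fluorogenic substrate 80 uM, 40 min room temperature, stopped and read Ex 365/Em 440 for AC50.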

[2] = AP1 Signaling Pathway (AID 357; active = well fitted curve in either direction with a large enough effect, not every such curve was filed as active; note: % is set by controls: 0 for no effect and ±100 for the full control effect); settings: ME-180 AP-1-bla reporter, EGF-induced, beta-lactamase ratio, 5 h; at 7.69 µM (top of the series) unless noted
Method in brief: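 ME-180 cells with beta-lactamase reporter under AP-1 response element, stimulated with EC50 EGF; compounds tested in titration series, 5 h at 37 °C. CCF4 substrate added 2.5 h at room temperature; 460/530 nm emission ratio gave %activity and AC50.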

[3] = target: Cytochrome P450 1A2 (Homo sapiens) (UniProt P05177); assay: p450-cyp1a2 (AID 410; calls by dose curve; note: potency is the fitted concentration of half-maximal effect); settings: recombinant CYP1A2, luciferin-ME demethylation, luminescence; series mostly up to 57 µM
Method in brief: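 Inhibition was calculated relative to 57 uM furafylline (full inhibition). The reaction used human CYP1A2 at 20nM with Luciferin-ME at its Km, 100uM, driven by an NADPH-regenerating system for 60 min at room temperature.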

[4] = NFAT Signaling Pathway (AID 444; active = well fitted curve in either direction with a large enough effect, not every such curve was filed as active;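 note: carbachol stimulus at about its EC50 of 1 µM final; % is set by controls: 0 for no effect and ±100 for the full control effect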); settings: Jurkat NFAT-bla M1, carbachol, beta-lactamase ratio, 5 h; at 7.69 µM (top of the series) unless noted
Method in brief: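 Read-out: CCF4 FRET ratio (460 nm/530 nm) after 1 h RT dye loading, used for %activity and AC50 from titration series. Cells: Jurkat NFAT-β-lactamase/M1 line, treated with compound plus 1 uM carbachol for 5 h, 37 °C.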

[5] = Stat Signaling Pathway (AID 446; active = well fitted curve in either direction with a large enough effect, not every such curve was filed as active;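 note: ME-180 cervical cancer cells given 40 pM IL-6 alongside compound; SIE-controlled beta-lactamase reporter measured as 460/530 nm FRET emission ratio; % is set by controls: 0 for no effect and ±100 for the full control effect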); settings: ME-180 SIE beta-lactamase reporter, IL-6 stimulated, 5 h; at 7.69 µM (top of the series) unless noted
Method in brief: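 ME-180 SIE-bla cells; overnight plating; cpd + IL-6 40 pM, 5 h, 37 C; LiveBLAzer 2.5 h RT; 460/530 nm emission ratio. Normalized to 300 pM IL-6 and 125 nM JAK inhibitor controls.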

[6] = target: Glucocorticoid receptor (Homo sapiens) (UniProt P04150); assay: GR-GFP Redistribution (AID 450;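 active = compounds whose dose series gives a full or clear partial fitted curve of increased nuclear translocation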; note: potency is the fitted concentration of half-maximal effect); settings: U2OS GR-GFP nuclear translocation, laser cytometry, 2 h
[7] = target: Glucocorticoid receptor (Homo sapiens) (UniProt P04150); assay: GR-EFC Redistribution (AID 451; calls by dose curve; note: potency is the fitted concentration of half-maximal effect); settings: CHO-K1 GR-EFC translocation, beta-gal luminescence, 2 h
Method in brief: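 Translocation of GR-ED fusion to nuclear EA restores b-gal, read by luminescence after 1 h room-temperature detection. Engineered CHO-K1 biosensor cells, 1,000/well, exposed 2 h at 37 C to titrations up to 46 uM final.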

[8] = target: Mitogen-activated protein kinase 10 (Mus musculus) (UniProt Q61831); assay: JNK3 AlphaScreen Assay (AID 530; active = well fitted curve in either direction with a large enough effect, not every such curve was filed as active;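 note: kinase came from lysate of stimulated human HepG2 cells; signal reports phosphorylation of biotinylated GST-cJun 1-79 at Ser73 with 10 µM ATP; % is set by controls: 0 for no effect and ±100 for the full control effect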); settings: JNK3 lysate, c-Jun phosphorylation; series mostly up to 57.1 µM
Method in brief: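 Room-temperature AlphaScreen kinase assay; pre-activated HepG2 lysate as JNK3 source, biotin-GST-cJun(1-79) substrate, 10 uM ATP, compound 15 min preincubation.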

[9] = target: 3',5'-cyclic-AMP phosphodiesterase 4B (Homo sapiens) (UniProt Q07343); assay: qHTS Assay for Inhibitors of PDE-IV (AID 607; active = well fitted activation curve with a large enough effect in the main read-out, with a control signal flat, not every such curve was filed as active; note: potency is the fitted concentration of half-maximal effect); settings: HEK293 ACTOne CNG channel cells, membrane potential fluorescence; series mostly up to 22.9 µM
Method in brief: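 ACTOne HEK293 cells carry a modified cAMP-gated CNG channel and express endogenous PDE4; plated 1000 cells/well, compounds up to 22.9 uM final. Membrane-potential dye fluorescence (ex 535/em 590) was read; parental cells received 10 uM forskolin + 100 uM RO 20-1724.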

[10] = target: Cytochrome P450 3A4 (Homo sapiens) (UniProt P08684); assay: qHTS Assay for Activators of Cytochrome P450 3A4 (AID 885); settings: recombinant CYP3A4, Luciferin-PPXE luminescence, 60 min; series mostly up to 57.1 µM; note: nearly all actives have a fitted effect of over 65% in size
Method in brief: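 20nM CYP3A4 + 25uM Luciferin-PPXE (=KM), 200mM KPO4; cpd 10 min RT; NADPH regen, 60 min RT; stop w/ detection buffer, 20 min; luminescence. Normalized to 57 uM ketoconazole.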

[11] = target: Cytochrome P450 2C19 (Homo sapiens) (UniProt P33261); assay: qHTS Assay for Inhibitors and Substrates of Cytochrome P450 2C19 (AID 899); settings: recombinant CYP2C19, luciferin-H EGE luminescence; series mostly up to 57.1 µM; note: nearly all actives have a fitted effect of over 60% in size; note: potency is the fitted concentration of half-maximal effect
Method in brief: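 Reactions contain 5nM enzyme, 10uM Luciferin-H EGE (KM) and 50mM KPO4; compound preincubates 10 min at 37C, NADPH regeneration starts turnover for 60 min. Luminescence after detection reagent gives activity.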

[12] = Confirmation and Secondary Assay for Modulators of Hemoglobin Beta Chain Splicing at IVS2 654 locus (AID 910); settings: HeLa EGFP-654 splicing reporter, GFP fluorescence, 48 h; series mostly up to 38.3 µM;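 note: HeLa cells stably carrying EGFP split by mutant beta-globin IVS2-654 intron; % of control where 0% means no effect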
Method in brief: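 Readout: per-well total peak green fluorescence (488 nm ex, 500–520 nm em) from objects 5–250 µm, reflecting correct splicing of an EGFP-654 reporter. Compounds were applied for 2 days at 37 °C to overnight-plated HeLa EGFP-654 cells; controls were DMSO and 500 nM IVS2-654 PNA.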

[13] = qHTS Assay for Identification of Small Molecule Agonists for Hypoxia Response Element Signaling Pathway (AID 914; active = well fitted activation curve with a large enough effect in the signal ratio, with a control signal flat, not every such curve was filed as active; the % refers to the signal ratio; note: potency is the fitted concentration of half-maximal effect; for activation: % of control where 0% means no effect); settings: ME-180 (cervical carcinoma) HRE-bla reporter, beta-lactamase ratio, CoCl2, 17 h; activation: stronger effect = higher value
Method in brief: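 HRE-bla ME-180 cells, overnight plating in Opti-MEM with 0.5% dialyzed FBS; cpd titration + EC50 CoCl2, 17 h, 37 degrees Celsius; CCF4 2.5 h RT; 460/530 nm ratio; AC50.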

[14] = Confirmation and Secondary Assay for Modulators of Hemoglobin Beta Chain Splicing at IVS2 705 locus (AID 930); settings: HeLa EGFP-705 splicing reporter, GFP fluorescence, 48 h; series mostly up to 38.3 µM;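 note: HeLa cells stably expressing the EGFP-705 splicing reporter; GFP fluorescence per well restored by corrected splicing of the IVS2-705 intron in EGFP; % of control where 0% means no effect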
Method in brief: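 Read-out: total peak GFP fluorescence per well (488 nm excitation, 500-520 nm emission) by laser-scanning cytometry. Cells: HeLa EGFP-705 splicing reporter, 2 days compound exposure in Optimem/2% FCS.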

[15] = qHTS Assay for Lipid Storage Modulators (AID 1519; calls by dose curve); settings: Drosophila S3 cells, BODIPY lipid droplet/cell ratio, laser cytometry, cells loaded with oleic acid; for activity change, negative = inhibition: at 57.5 µM (top of the series)
Method in brief: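 Cells seeded at 5,000 per well were treated with compounds over a concentration series and loaded with oleic acid (400 uM, as added). Lipid droplet fluorescence (488 nm excitation, 500-530 nm channel) was read by laser-scanning cytometry and normalized to 20 uM Triacsin C.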

[16] = target: Ubiquitin carboxyl-terminal hydrolase 1 (Homo sapiens) (UniProt O94782); assay: Inhibitors of USP1/UAF1: Pilot qHTS (AID 504865); settings: purified USP1/UAF1, Ub-rhodamine cleavage fluorescence; series mostly up to 54.9 µM; note: nearly all actives have a fitted effect of over 35% in size; note: potency is the fitted concentration of half-maximal effect
Method in brief: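 USP1/UAF1 complex (1nM) preincubated with compound 15 min at room temperature, then Ub-Rho substrate (150nM final) added. Fluorescence read kinetically at 480/540 nm, 6 reads every 60 seconds. Buffer: 50mM HEPES pH 7.8, 0.5mM EDTA, 0.1 mg/ml BSA, 1mM TCEP, 0.01% Tween-20.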

[17] = Primary qHTS for small molecule stabilizers of the endoplasmic reticulum resident proteome: Secreted ER Calcium Modulated Protein (SERCaMP) assay (AID 1508630); settings: SH-SY5Y GLuc-SERCaMP (Gaussia luciferase released on ER calcium loss) secretion, thapsigargin, luminescence; series mostly up to 38.4 µM; note: % is set by controls: 0 for no effect and ±100 for the full control effect
Method in brief: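 GLuc-SERCaMP-expressing SH-SY5Y cells, pretreated 16 h with compound, are challenged with thapsigargin to empty ER calcium stores; after 4 h, coelenterazine is added directly to the medium and luminescence is imaged.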

[18] = target: Dual specificity protein kinase CLK4 (Homo sapiens) (UniProt Q9HAZ1); assay: qHTS Assay for Inhibitors of CDC-like Kinase 4 (ADP-FP Assay) (AID 1795); settings: Transcreener ADP fluorescence polarization; series mostly up to 50 µM; note: % is set by controls: 0 for no effect and ±100 for the full control effect; nearly all actives have a fitted effect of over 60% in size
Method in brief: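 Recombinant human Clk4 (6.25 nM) phosphorylated RS repeat peptide (100 uM) with 1 uM ATP in Tris pH 7.5/MgCl2/EGTA/DTT/Triton buffer for one hour. ADP was quantified by Transcreener competitive fluorescence polarization against an ADP calibration curve.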

[19] = measured here: cell count channel max response
[20] = measured here: lipid channel max response

Sequence of Ubiquitin carboxyl-terminal hydrolase 1 (Homo sapiens) (O94782 whole entry, looked up): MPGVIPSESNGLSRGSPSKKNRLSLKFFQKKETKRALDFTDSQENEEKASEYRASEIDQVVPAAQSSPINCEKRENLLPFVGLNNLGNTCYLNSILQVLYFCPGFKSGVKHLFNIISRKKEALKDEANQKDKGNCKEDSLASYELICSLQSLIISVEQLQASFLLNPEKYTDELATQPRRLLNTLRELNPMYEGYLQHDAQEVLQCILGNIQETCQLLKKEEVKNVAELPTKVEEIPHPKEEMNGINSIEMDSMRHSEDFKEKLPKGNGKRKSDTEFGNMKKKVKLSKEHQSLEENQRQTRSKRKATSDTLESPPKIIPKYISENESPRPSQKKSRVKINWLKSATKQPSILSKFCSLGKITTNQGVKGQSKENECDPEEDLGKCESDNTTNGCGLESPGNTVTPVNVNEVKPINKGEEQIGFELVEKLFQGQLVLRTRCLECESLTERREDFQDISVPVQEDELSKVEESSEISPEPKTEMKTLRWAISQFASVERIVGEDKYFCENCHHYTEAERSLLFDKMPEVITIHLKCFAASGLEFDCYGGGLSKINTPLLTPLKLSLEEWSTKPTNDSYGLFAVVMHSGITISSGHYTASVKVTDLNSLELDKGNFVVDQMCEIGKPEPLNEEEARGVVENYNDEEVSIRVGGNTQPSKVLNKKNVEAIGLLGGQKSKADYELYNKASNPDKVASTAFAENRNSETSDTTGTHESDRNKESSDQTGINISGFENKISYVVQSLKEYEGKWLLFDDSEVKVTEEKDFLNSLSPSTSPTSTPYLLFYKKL
Sequence of Lysosomal acid glucosylceramidase (Homo sapiens) (P04062 whole entry, looked up): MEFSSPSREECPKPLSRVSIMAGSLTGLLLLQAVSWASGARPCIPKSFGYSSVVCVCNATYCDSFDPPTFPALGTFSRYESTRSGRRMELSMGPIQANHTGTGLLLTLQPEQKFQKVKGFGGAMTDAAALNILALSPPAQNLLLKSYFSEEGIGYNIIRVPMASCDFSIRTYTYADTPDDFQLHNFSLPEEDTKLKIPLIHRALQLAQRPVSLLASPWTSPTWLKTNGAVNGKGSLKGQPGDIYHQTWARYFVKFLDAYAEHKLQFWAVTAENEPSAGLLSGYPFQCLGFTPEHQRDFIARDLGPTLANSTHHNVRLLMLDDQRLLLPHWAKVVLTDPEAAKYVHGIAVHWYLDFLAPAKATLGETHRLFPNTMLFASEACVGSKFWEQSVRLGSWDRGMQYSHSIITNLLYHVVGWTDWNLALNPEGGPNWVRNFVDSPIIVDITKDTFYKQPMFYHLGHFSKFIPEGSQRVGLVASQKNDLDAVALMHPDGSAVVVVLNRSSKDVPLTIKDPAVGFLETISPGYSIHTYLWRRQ
Sequence of Dual specificity protein kinase CLK4 (Homo sapiens) (Q9HAZ1 whole entry, looked up): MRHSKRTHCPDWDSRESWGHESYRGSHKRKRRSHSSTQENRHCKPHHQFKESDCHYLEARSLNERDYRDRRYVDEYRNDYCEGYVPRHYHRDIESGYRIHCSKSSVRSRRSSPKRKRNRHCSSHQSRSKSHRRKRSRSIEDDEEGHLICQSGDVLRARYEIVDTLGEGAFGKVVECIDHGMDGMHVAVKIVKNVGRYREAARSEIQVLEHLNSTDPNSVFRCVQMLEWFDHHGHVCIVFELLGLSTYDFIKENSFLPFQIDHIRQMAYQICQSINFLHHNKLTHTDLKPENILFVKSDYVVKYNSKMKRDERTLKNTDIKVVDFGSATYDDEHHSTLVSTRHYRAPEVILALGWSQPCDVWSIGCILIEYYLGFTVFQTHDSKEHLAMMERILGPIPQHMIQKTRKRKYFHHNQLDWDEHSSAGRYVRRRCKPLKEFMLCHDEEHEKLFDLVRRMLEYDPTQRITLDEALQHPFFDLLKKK
Sequence of Glucocorticoid receptor (Homo sapiens) (P04150 whole entry, looked up, the tested form may be a part): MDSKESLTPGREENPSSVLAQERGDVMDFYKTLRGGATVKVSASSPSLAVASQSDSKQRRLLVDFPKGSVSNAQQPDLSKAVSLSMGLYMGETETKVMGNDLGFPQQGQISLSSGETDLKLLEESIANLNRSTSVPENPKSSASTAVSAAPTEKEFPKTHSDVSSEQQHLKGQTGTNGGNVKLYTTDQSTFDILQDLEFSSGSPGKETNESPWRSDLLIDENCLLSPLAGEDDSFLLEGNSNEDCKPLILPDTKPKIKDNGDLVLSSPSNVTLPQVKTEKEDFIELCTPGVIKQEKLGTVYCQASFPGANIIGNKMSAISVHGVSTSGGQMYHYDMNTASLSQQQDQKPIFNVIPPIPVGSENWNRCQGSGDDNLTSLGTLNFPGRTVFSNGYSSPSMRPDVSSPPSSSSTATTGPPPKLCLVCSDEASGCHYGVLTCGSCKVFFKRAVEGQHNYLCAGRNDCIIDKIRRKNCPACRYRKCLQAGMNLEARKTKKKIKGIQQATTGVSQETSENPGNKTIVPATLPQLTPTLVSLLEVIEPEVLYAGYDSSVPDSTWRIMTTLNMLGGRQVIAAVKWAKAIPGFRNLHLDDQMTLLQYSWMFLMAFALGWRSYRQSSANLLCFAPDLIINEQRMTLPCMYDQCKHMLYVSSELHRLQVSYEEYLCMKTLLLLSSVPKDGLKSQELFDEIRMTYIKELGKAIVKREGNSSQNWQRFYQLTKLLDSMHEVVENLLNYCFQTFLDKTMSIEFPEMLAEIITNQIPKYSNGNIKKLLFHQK
Sequence of Cytochrome P450 1A2 (Homo sapiens) (P05177 whole entry, looked up): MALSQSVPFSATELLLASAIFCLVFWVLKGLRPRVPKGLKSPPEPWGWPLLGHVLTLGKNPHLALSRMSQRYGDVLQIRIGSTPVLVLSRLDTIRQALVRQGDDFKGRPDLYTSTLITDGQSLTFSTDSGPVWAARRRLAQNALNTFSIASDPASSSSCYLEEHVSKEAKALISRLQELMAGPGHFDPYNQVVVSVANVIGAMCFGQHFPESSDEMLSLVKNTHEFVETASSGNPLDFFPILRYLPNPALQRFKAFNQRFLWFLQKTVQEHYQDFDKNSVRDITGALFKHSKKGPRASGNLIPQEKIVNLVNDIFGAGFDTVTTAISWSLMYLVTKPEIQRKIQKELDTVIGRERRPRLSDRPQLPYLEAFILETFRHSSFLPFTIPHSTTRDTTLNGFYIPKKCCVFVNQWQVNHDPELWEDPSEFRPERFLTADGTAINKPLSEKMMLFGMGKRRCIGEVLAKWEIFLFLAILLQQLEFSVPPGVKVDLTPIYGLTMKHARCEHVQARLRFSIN
Sequence of 3',5'-cyclic-AMP phosphodiesterase 4B (Homo sapiens) (Q07343 whole entry, looked up): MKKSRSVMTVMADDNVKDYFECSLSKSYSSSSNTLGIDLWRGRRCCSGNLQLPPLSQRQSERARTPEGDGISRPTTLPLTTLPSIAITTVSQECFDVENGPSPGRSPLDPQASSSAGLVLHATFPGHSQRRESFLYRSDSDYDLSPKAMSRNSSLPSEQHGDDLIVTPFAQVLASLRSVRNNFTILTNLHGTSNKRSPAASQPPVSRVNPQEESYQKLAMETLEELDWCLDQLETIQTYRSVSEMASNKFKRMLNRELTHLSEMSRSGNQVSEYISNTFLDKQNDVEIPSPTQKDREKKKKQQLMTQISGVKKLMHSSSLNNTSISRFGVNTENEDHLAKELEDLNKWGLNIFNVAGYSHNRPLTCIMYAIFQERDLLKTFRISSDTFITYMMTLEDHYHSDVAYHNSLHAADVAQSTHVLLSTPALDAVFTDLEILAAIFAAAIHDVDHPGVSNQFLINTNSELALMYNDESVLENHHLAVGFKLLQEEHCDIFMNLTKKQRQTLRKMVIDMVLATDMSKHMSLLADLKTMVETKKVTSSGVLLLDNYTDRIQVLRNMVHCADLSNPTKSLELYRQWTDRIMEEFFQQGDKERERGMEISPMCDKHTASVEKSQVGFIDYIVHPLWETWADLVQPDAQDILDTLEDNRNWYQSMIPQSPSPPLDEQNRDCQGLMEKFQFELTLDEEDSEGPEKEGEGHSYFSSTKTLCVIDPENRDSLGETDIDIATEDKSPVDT
Sequence of Cytochrome P450 2C19 (Homo sapiens) (P33261 whole entry, looked up): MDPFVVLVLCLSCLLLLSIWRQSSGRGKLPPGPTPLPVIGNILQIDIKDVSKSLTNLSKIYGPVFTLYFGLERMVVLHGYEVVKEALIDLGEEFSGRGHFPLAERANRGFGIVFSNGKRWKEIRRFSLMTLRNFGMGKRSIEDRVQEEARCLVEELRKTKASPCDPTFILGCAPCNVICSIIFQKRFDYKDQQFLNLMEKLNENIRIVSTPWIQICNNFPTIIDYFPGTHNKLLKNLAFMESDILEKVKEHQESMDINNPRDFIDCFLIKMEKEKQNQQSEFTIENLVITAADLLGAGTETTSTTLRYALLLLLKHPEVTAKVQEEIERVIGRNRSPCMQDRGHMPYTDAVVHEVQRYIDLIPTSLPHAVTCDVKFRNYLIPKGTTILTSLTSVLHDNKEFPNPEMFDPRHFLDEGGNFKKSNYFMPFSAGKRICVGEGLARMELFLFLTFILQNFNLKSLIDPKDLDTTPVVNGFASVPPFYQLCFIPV
Sequence of Cytochrome P450 3A4 (Homo sapiens) (P08684 whole entry, looked up): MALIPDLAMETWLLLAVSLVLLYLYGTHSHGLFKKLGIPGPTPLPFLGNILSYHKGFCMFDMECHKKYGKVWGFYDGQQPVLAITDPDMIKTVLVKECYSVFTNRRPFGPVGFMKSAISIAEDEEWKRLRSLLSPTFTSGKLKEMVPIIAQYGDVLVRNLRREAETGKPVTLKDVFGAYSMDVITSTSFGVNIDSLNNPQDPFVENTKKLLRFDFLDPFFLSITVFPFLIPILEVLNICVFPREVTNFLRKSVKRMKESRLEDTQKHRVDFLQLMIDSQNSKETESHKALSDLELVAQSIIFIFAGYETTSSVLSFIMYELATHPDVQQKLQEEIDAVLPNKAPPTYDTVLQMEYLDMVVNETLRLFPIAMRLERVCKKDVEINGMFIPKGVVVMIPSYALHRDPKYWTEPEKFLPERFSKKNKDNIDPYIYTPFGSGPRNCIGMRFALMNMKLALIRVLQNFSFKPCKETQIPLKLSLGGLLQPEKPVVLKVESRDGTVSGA

CNc1ccnc(-c2c(C)noc2C)n1
active: Potency [3] 1.26 µM
inactive: Potency [1] > 11.4 µM | activity change, negative = inhibition [2] 2.46% | activity change, negative = inhibition [4] 1.59% | activity, negative = inhibition [5] 12.4% | Potency [6] > 46 µM | Potency [7] > 46 µM | outcome [8] | Potency [9] | Potency [10] | Potency [11] | outcome [12] | activation [13] 11.5% | outcome [14] | activity change, negative = inhibition [15] 4.8% | Potency [16] | Potency [17]
-8.12%: max response [15, 20]
-12.7%: max response [15, 19]

CCNc1ncc2nc(C)c(=O)n(C3CC3)c2n1
inactive: Potency [1] > 11.4 µM | activity change, negative = inhibition [2] -8.59% | activity change, negative = inhibition [4] -13.9% | activity, negative = inhibition [5] -2.73% | Potency [6] > 9.22 µM | Potency [7] > 46 µM | outcome [8] | activity change, negative = inhibition [15] -1.33% | Potency [16] | Potency [17]
4.64%: max response [15, 20]
active: Potency [3] 5.01 µM | Potency [9] 2.51 µM
6.66%: max response [15, 19]

O=c1cnc2cnc(Nc3ccccc3)nc2n1Cc1ccc(F)cc1
9.12%: max response [15, 19]
active: Potency [3] 1 µM
14.4%: max response [15, 20]
inactive: Potency [1] > 11.4 µM | activity change, negative = inhibition [2] -17.4% | activity change, negative = inhibition [4] 3.72% | activity, negative = inhibition [5] -3.92% | Potency [7] > 46 µM | outcome [8] | activity change, negative = inhibition [15] 6.15% | Potency [18] | Potency [16] | Potency [17]

COc1ccccc1-c1cc(NCc2ccccc2)ncn1
inactive: Potency [1] > 11.4 µM | activity change, negative = inhibition [4] -5.25% | activity, negative = inhibition [5] 2.32% | Potency [6] > 46 µM | Potency [7] > 46 µM | outcome [8] | activity change, negative = inhibition [15] 2.28% | Potency [18] | Potency [17]
active: Potency [3] 2.51 µM | Potency [11] 7.94 µM | Potency [16] 22.4 µM
10.9%: max response [15, 19]
10.5%: max response [15, 20]

O=c1c(-c2cc(F)cc(F)c2)nc2cnc(N3CCNCC3)nc2n1C1CC1
4.55%: max response [15, 20]
inactive: Potency [1] > 11.4 µM | Potency [6] > 9.22 µM | Potency [7] > 46 µM | outcome [8] | Potency [9] | Potency [10] | activity change, negative = inhibition [15] 2.24% | Potency [18] | Potency [16] | Potency [17]
4.49%: max response [15, 19]
active: Potency [3] 3.16 µM | Potency [13] 2.51 µM

COc1cccc(Nc2ncc3nc(C)c(=O)n(C)c3n2)c1
inactive: Potency [1] > 11.4 µM | activity change, negative = inhibition [2] -0.695% | activity change, negative = inhibition [4] -5.64% | activity, negative = inhibition [5] -12.2% | Potency [7] > 46 µM | outcome [8] | Potency [9] | activity change, negative = inhibition [15] -0.403% | Potency [18] | Potency [16] | Potency [17]
active: Potency [3] 1 µM
2.52%: max response [15, 20]
5.56%: max response [15, 19]

— PubChem BioAssay (NCATS)
